Sm TGR block: blocks Schistosoma mansoni thioredoxin glutathione reductase | purified TGR, DTNB reduction, TNB absorbance 405 nm | Potency, µM (titrated, usually from 114 µM), inactives show top-dose activity change, negative = inhibition, actives largely listed as inhibitors | actives 3% (n = 360,000) | AID 485364; note: potency is the fitted concentration of half-maximal effect; % is set by controls: 0 for no effect and ±100 for the full control effect; nearly all actives have a fitted effect of over 60% in size
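Kinetic colorimetric format: TGR-catalysed, NADPH-driven DTNB reduction monitored via TNB absorbance. Enzyme dispensed at 20 nM; compound exposure 15 min at room temperature before reaction start.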
Shiga inhibitor: inhibitors of Shiga toxin in Vero cells | inhibition, % at 38.7 µM | actives 9.2% (n = 290,000) | AID 2315 | Vero cells, Shiga toxin protein synthesis inhibition reporter; in the data active = inhibition mostly above about 28%, no sharp cut-off; inactive = mostly below about 43%; note: 0% is about no effect
NS1 inh: influenza NS1 inhibition. Potency, µM (top dose mostly 46.1 µM), for inactives: at the top dose activity, positive = more growth. actives 0.4% (n = 270,000). AID 2326; calls by dose curve; note: potency is the fitted concentration of half-maximal effect; actives are rising curves; nearly all actives have a fitted effect of over 50% in size
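S. cerevisiae expressing influenza A NS1, grown in glucose, washed, then diluted 1:100 into pH 6.0 -URA galactose medium with 23 nl compound. Growth recovery read as OD600; NS1-free strain serves as control.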
Pf growth 96h: P. falciparum growth inhibition at 96 hour, primary screen for plastid delayed-death inhibitors; actives 6.9% (n = 320,000); Potency, µM (top dose mostly 28.7 µM), for inactives: top-dose activity change, negative = inhibition, hits mostly inhibitors; P. falciparum luciferase reporter growth, 96 h; AID 504834; note: potency is the fitted concentration of half-maximal effect; % is set by controls: 0 for no effect and ±100 for the full control effect
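Readout is luminescence from an integrated firefly luciferase in P. falciparum. Red cells, 2% hematocrit and 0.05% parasitemia final, were cultured with compound through two parasite generations (96 hours) at 37 C, 5% CO2.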
CHX counter: counter-screen hit for Shiga toxin inhibitors, cycloheximide. cell reporter, cycloheximide protein synthesis inhibition counterscreen. max response, %. actives 12% (n = 300,000). AID 2314; in the data active = max response mostly above about 13%, no sharp cut-off; inactive = mostly below about 14%; note: read at 38.3 µM for the half of the compounds with a filed dose; 0% is about no effect
Pf growth 48h: inhibits P. falciparum growth in the first generation, 48 h. P. falciparum luciferase growth in erythrocytes, 48 h. Potency, µM (doses to about 28.7 µM), without a hit: at the top dose activity change, negative = inhibition, usual class: inhibitors. actives 5.9% (n = 310,000); note: potency is the fitted concentration of half-maximal effect; % is set by controls: 0 for no effect and ±100 for the full control effect
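First compound was added to culture medium, then infected red cells at 0.1% parasitemia and 2% hematocrit (final). After incubation at 37 C under 5% CO2, luciferase detection reagent was dispensed and light output recorded.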
Numbers without * were called inactive; ? = inconclusive; / = no result shown. Compounds with a hit are over-represented: about 21% of the library has one in this group of screens. Unless noted, calls come from the whole dose curve; as a rule, active = well fitted curve in the direction sought with a large enough effect; inconclusive = small, poorly fitted or top-dose-only effect, or another doubt; inactive = no such curve, though single readings can be large; an effect the other way counts as inactive or inconclusive.

SMILES	Sm TGR block	Shiga inhibitor	NS1 inh	Pf growth 96h	CHX counter	Pf growth 48h
Cc1ccc(CNC(=O)c2ccc(NC(=O)c3nsc4ccccc34)cc2)cc1	5%	/	/	/	/	/
Cc1ccc(C)c(NC(=O)C2CCN(c3nn4c(=O)cc(C)nc4s3)CC2)c1	1%	/	/	/	/	/
O=C(/C=C/c1cccs1)N1CCc2ccccc21	-4%	-4	-21%	10%	27*	247%
C/C(=N\O)c1ccc2[nH]ccc2c1	-8%	38	16%	0%	15*	84%
Cc1cccc(NC(=O)c2sc3nc(-c4ccccc4)cn3c2C)n1	?	66*	-9%	?	36*	?
COc1ccc(OC)c(C2c3[nH]c4ccccc4c3C[C@H]3C(=O)N(C4CC4)CC(=O)N23)c1 (some centres undefined)	0%	-11	11%	?	-6	?
COc1ccc(CNC(=O)CN2C(=O)C3C4C=CC(C4)C3C2=O)cc1 (centres undefined)	-4%	-13	/	?	1	23%
COc1ccc(OC(=O)c2nc(SCc3ccc(C)cc3)ncc2Cl)cc1	-1%	/	/	/	/	/
O=C1CC(c2ccccc2)Oc2cc(O)cc(O)c21 (centres undefined)	-7%	57*	-51%	?	16*	-4%
Cc1ccc(-n2nc(C)c3c(C(F)(F)F)cc(-c4cccnc4)nc32)cc1Cl	4%	/	/	/	/	/
O=C1C2C3C=CC(CC3)C2C(=O)N1c1ccc(Cl)cc1Cl (centres undefined)	58%	-8	-4%	?	1	0%
C=CCn1c(O)c(CN2CCCCC2)c(C)c(C#N)c1=O	13µM*	17	/	15%	9	-7%
Nc1ccc(C(=O)OCc2nc3c(ccc4ccccc43)[nH]2)cc1	-6%	80*	-5%	-2%	25*	324%
COc1cc2sc(NC(=O)c3ccco3)nc2cc1Cl	9%	102*	-4%	26%	45*	103%
CC1CCN(C(=O)c2cc(-c3ccco3)on2)CC1	-8%	66*	-12%	42%	27*	98%
Cc1nn(Cc2ccccc2)c(Cl)c1/C=C/C(=O)OCC(=O)NC(C)C(C)C (centres undefined)	0%	-5	/	-18%	-1	-8%
CCN1CCN(S(=O)(=O)c2c[nH]c(C(=O)OC)c2)CC1	7%	-7	-3%	-11%	-1	0%
Cc1ccc(N=C2NC(=O)/C(=C/c3cccn3C)S2)c(C)c1	9%	21	6%	12µM*	6	?
O=C(NNS(=O)(=O)c1cc(Cl)cc(Cl)c1)c1sccc1-n1cccc1	4%	10	10%	4%	-2	-3%
O=C1c2ccccc2C(=O)N1CCCc1nc(-c2ccc(Cl)cc2)no1	-23%	-16	7%	?	-1	/
Cc1nc2ccccc2c(=O)n1-c1ccc(NC(=O)c2ccc([N+](=O)[O-])cc2)cc1	7%	/	/	/	/	/
CC(C)OC(=O)c1nn2c(C(F)(F)F)cc(-c3ccco3)nc2c1Cl	-13%	-7	0%	13µM*	1	8%
O=C(CCN1C(=O)c2ccccc2S1(=O)=O)Nc1ccc2c(c1)OCCO2	-3%	37	-7%	-13%	34*	22%
COc1cccc2c1ncc1c(-c3ccc(C)cc3)nn(-c3cccc([N+](=O)[O-])c3)c12	-5%	/	/	/	/	/
O=c1c2cc(NC(=S)NCc3cccnc3)ccc2nc2n1CCCCC2	56µM*	69	14%	4%	22*	42%
FC(F)(F)Oc1ccc(NC(=S)Nc2ccccc2N2CCOCC2)cc1	1%	-9	-5%	11%	-1	?
N=c1c(C(=O)NC2CCCC2)cc2c(=O)n3ccccc3nc2n1CC1CCCO1 (centres undefined)	3%	-11	0%	?	-5	13µM*
COc1ccc(C2CC(c3cccs3)=NN2C(=O)c2ccccc2)cc1OC (centres undefined)	11%	-4	-1%	0.41µM*	2	/
O=C1CN(c2nc3ccccc3n3cnnc23)CC(=O)N1CCc1ccccc1	32µM*	-16	-35%	?	-5	3%

Screening data (PubChem BioAssay)
